From PubChem
Most compounds without a hit are left out; they make up all but 4.3% or so of the library.
HSF-1 act: increases HSF-1 driven luciferase reporter signal; NIH3T3-HGL HSF-1 luciferase reporter, MG132, 8 h; 100% = twice DMSO control signal; activation, % at 9 µM; actives 1.7% (n = 300,000); AID 504408;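 active means mean replicate activation of at least 50% with a set share of replicates each reaching 50%; inconclusive means only one of those two conditions met; inactive means mean below 50% and too few replicates reaching it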;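 further: 0% = median of the neutral control wells and 100% = twice that signal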
HSF1 inhib: HSF1 inhibition; NIH3T3-HGL HSE-luciferase, MG132-induced, luminescence 8 h; active compounds read low; activity change, negative = inhibition, % at 7.5 µM (by protocol); actives 0.77% (n = 300,000); AID 2098;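 active means more than half of replicate wells show activity change below -50%, luminescence cut by over half; inconclusive means some wells, but at most half, below -50%; inactive means no replicate well below -50%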;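 further: luciferase reports HSF-1 transcriptional activity via heat shock element; 0% = median of DMSO wells and -100% = zero luminescence signal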
MITF TRPM1 HTS: increases MITF-driven TRPM1 promoter luciferase signal; SK-MEL-5 TRPM1-promoter luciferase, 24 h; % of positive control, neutral wells = 0; activation, % at 12.5 µM; actives 0.75% (n = 300,000); AID 588334;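 active means mean activation of at least 80% with every replicate also reaching 80%; inconclusive means mean reaches 80% but some replicate falls short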;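 further: 0% = neutral control wells and 100% = parthenolide positive control wells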
esBAF inh: blocks esBAF chromatin remodeling in mouse ES cells; Bmi1-luciferase knock-in reporter, 24 h; 100% = twice the neutral-well signal; reporter increase, % at 12.5 µM; actives 2% (n = 350,000); in the data active means activation above about 40%; inconclusive means no clear call, values can overlap the other calls;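 further: 0% = median of the plate's neutral control wells and 100% = double that signal; a rise in the Bmi1 reporter signal indicates esBAF inhibition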
Wnt bcat act: Wnt/beta-catenin pathway activation | Wnt/beta-catenin reporter cell assay, activator, plate reader | activation, % at 9.35 µM | actives 1.2% (n = 300,000); in the data active means activation above about 30%, passing the limit was not always enough; inconclusive means no clear call, values can overlap the other calls;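 further: 0% = neutral control wells and 100% = positive control wells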
SMARCA2 act: increases SMARCA2 function in MMTV reporter cells | MG213 cells, MMTV-luciferase reporter, dexamethasone, overnight | activation, % at 9.1 µM | actives 1% (n = 370,000) | AID 652017; in the data active means activation above about 7.8%;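 further: 0% = vehicle wells and 100% = reference activator wells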
* marks the source's active call; other numbers are inactive results; u = inconclusive; x = not tested or not shown.

SMILES | HSF-1 act | HSF1 inhib | MITF TRPM1 HTS | esBAF inh | Wnt bcat act | SMARCA2 act
CSc1ccccc1C(=O)N1CCc2ccc(NC(=O)c3ccccn3)cc2C1 | x | x | x | 46* | 0 | -3
O=C(NC1CCCC1)N[C@H]1CC[C@H](CC(=O)N2CCOCC2)O[C@H]1CO | x | x | x | 1 | x | x
CCCc1nc(-c2ccc(-c3ccc(F)cc3)cc2)no1 | 17 | 7 | x | 58* | x | 0
Cc1ccc(-c2ccc(/C=N/NC(N)=S)o2)cc1 | 24 | 21 | x | x | 58* | 6
C[C@@H]1CN([C@@H](C)CO)S(=O)(=O)c2ccc(C#CC(C)(C)O)cc2O[C@H]1CN(C)Cc1ccc(-c2ccccc2)cc1 | x | x | x | -5 | x | x
CC(=O)Nc1cc(-c2ccc(N3CCN(C)CC3)cc2)cn2c(-c3ccc(S(C)(=O)=O)cc3)cnc12 | x | x | x | 8 | -8 | 1
CNC[C@@H]1OCCCC[C@@H](C)Oc2ccc(NS(=O)(=O)c3ccccc3)cc2C(=O)N([C@@H](C)CO)C[C@H]1C | x | x | x | 4 | x | x
CN(Cc1ccccc1)C(=O)CCC1CCN(C(=O)CCC(F)(F)F)CC1 | 38 | 12 | 37 | 34 | 12 | 5
CCOC(=O)Cn1nc(C)c(NC(=O)COc2cccc(Cl)c2)c1C | x | x | -5 | x | -1 | -4
CO[C@@H]1CN(C)C(=O)c2cc(NC(=O)C3CCC3)ccc2OC[C@@H](C)N(S(=O)(=O)c2ccc(Cl)cc2)C[C@H]1C | x | x | x | 3 | x | x
CC(C)CC(=O)Nc1cccc(-c2nc3ccccc3o2)c1 | 20 | 5 | 22 | x | x | 3
C[C@@H]1CN([C@@H](C)CO)C(=O)c2cccc(NC(=O)c3cnccn3)c2O[C@H]1CN(C)S(=O)(=O)c1ccc(F)cc1 | x | x | x | 4 | x | x
CC(=O)Nc1ccc2c(c1)C(=O)N(C)[C@@H]1CC[C@@H](CC(=O)N3CCc4ccccc4C3)O[C@H]1CO2 | x | x | x | 1 | x | x
COCC(=O)N1[C@H](CO)[C@H]2c3ccccc3N(C(=O)C3CC3)C[C@H]21 | x | x | x | 0 | x | x
COc1ccc(OC)c(C=NN=Cc2cc(OC)ccc2OC)c1 | x | x | x | -6 | 0 | -4
Cc1ccc(S(=O)(=O)N[C@H]2CC[C@@H](CCNC(=O)CN3CCOCC3)O[C@H]2CO)cc1 | x | x | x | 4 | x | x
COc1ccc(C2C3=C(CCCC3=O)N(CC(=O)O)C3=C2C(=O)CCC3)cc1Cl | 77* | 30 | -6 | 3 | 0 | -2
CCCNC(=O)C[C@H]1CC[C@@H]2[C@@H](COc3ccc(NC(=O)c4ccccc4)cc3C(=O)N2C)O1 | x | x | x | 5 | x | x
CCOc1ccc(NC(=O)c2cnccn2)cc1 | 10 | 3 | 22 | -34 | 12 | 6
CC[C@@H](C)[C@H](NC(=O)OC(C)(C)C)c1nnc(S(=O)(=O)Cc2cc(C)ccc2C)o1 | -65 | -66* | -53 | -6 | x | -5
CN(N=O)c1ccc(C=C2C=Cc3ccccc32)cc1 | x | x | 75 | x | 9 | 7
Cn1c(=O)cc(OCCCC(=O)NCc2ccccn2)c2ccccc21 | 10 | -2 | x | -7 | 14 | 0
Cc1ccc(/C=C2/NC(=O)N(Cc3ccc(Br)cc3)C2=O)o1 | 59* | 33 | 11 | x | x | 4
CC(=O)SC(C[N+](=O)[O-])c1cn(C(C)=O)c2ccccc12 (centres undefined) | 204* | 169 | -106 | x | x | 2
C[C@@H]1CN([C@H](C)CO)S(=O)(=O)c2ccc(-c3ccc(F)cc3)cc2O[C@@H]1CN(C)C(=O)C1CCCCC1 | x | x | x | 9 | x | x
SMILES | HSF-1 act | HSF1 inhib | MITF TRPM1 HTS | esBAF inh | Wnt bcat act | SMARCA2 act
CO[C@H]1CN(C)C(=O)c2cc(NS(=O)(=O)c3ccccc3F)ccc2OC[C@H](C)NC[C@H]1C | x | x | x | 0 | x | x
COc1cccc(S(=O)(=O)N2CCCCN3[C@H](CO)[C@H](c4ccc(C5=CCCCC5)cc4)[C@H]3C2)c1 | x | x | x | -6 | x | x
CCCc1cc(C(=O)Nc2ccc(C(C)=O)cc2)no1 | -3 | 16 | 31 | 6 | 14 | 1
O=C1/C(=C\c2ccc(Br)o2)Cc2ccccc21 | 59* | 16 | 12 | 6 | 41* | 6
Cc1ccc(Cc2c(-c3ccccc3)nc3cc(C)ccn23)cc1 | x | x | x | 42* | 1 | 2
CCOC(=O)Cc1csc(NC(=O)c2sc3nc4cc(C)ccc4cc3c2N)n1 | -1 | 4 | 15 | x | -2 | -1
Oc1ccccc1/C=N/Nc1cccc2cccnc12 | 17 | 17 | x | 50* | 67* | 3
CCOC(=O)C(=CNc1ccc(S(N)(=O)=O)cc1)C(=O)OCC | -5 | -4 | -1 | -7 | 0 | 2
Cc1ccc(NC(=O)c2nnn(-c3cc(C)cc(C)c3)c2N)cc1 | 29 | 11 | x | 49* | 31* | 2
Oc1ccc(Cl)cc1CNc1nccs1 | -4 | 1 | x | -1 | 45* | 0
C=CCSc1nn2c(=O)c3ccccc3nc2s1 | 6 | 14 | x | 14 | 52* | 5
C[C@@H]1CCCCO[C@@H](CN(C)C(=O)CCC(F)(F)F)[C@@H](C)CN([C@H](C)CO)C(=O)c2cc(NS(=O)(=O)c3cn(C)cn3)ccc2O1 | x | x | x | -4 | x | x
O=C(Nc1nc2ccccc2[nH]1)c1cccs1 | 55* | 38 | 62 | -6 | 46* | 4
COc1nc(-c2ccccc2)ccc1-c1noc(-c2ccccc2)n1 | 47 | 23 | 58 | 44* | -5 | 3
O=C(NCCN1CCOCC1)c1cc(-c2ccccc2)on1 | 1 | 5 | 7 | 19 | 47* | -2
O=C1CN(C(=O)c2ccc(Br)o2)C(c2ccc(F)cc2)c2cc(Cl)ccc2N1 (centres undefined) | 55* | 29 | -3 | 15 | -11 | -5
Cc1c(-c2nc(-c3ccncc3)no2)cccc1[N+](=O)[O-] | 26 | 12 | 12 | x | 0 | 1
CCc1ccc(OCC(=O)Nc2ccc(-c3nc4ccccc4o3)c(O)c2)cc1 | 14 | 7 | 17 | x | x | 0
Cc1cc(OCc2cc(C(=O)NC3CCC3)no2)cc(C)c1Cl | 15 | 1 | 18 | 0 | x | x
Cc1nn(-c2ccccc2)c(N)c1N=Nc1ccccc1 | 32 | 23 | 43 | x | 0 | 2
Cc1cc(NC(=O)CCCS(=O)(=O)c2nc(-c3cccs3)cc(C(F)(F)F)n2)no1 | 205* | 159 | -95 | x | -26 | -9
CCOc1ccc(-c2nc(CSCC(=O)NC3CC3)c(C)o2)cc1 | -85 | -84* | -21 | -85 | x | x
COc1ccc(C(=O)Nc2nc(CC(=O)NCc3ccc(F)cc3)cs2)cc1 | 16 | 10 | 20 | 50* | 11 | 1
CCOC(=O)C(=CNc1ccc(C#N)cc1)C(=O)OCC | 60* | 37 | 0 | x | 0 | -1
